# Results: ChEMBL document CHEMBL1961873, “Compounds: GSK PKIS; Assays: Nanosyn kinase panel” (2012)
# Experiments:
# [1] = molecular target: Sphingosine kinase 1 (Homo sapiens) (UniProt Q9NYA1); conditions: at 1 µM;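 note: mean SPHK1 inhibition value reported from the GSK PKIS kinase panel screen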
# [2] = molecular target: T1, Sphingosine kinase 2 (Homo sapiens) (UniProt Q9NRA0); conditions: at 0.1 µM
# T1 sequence (whole entry): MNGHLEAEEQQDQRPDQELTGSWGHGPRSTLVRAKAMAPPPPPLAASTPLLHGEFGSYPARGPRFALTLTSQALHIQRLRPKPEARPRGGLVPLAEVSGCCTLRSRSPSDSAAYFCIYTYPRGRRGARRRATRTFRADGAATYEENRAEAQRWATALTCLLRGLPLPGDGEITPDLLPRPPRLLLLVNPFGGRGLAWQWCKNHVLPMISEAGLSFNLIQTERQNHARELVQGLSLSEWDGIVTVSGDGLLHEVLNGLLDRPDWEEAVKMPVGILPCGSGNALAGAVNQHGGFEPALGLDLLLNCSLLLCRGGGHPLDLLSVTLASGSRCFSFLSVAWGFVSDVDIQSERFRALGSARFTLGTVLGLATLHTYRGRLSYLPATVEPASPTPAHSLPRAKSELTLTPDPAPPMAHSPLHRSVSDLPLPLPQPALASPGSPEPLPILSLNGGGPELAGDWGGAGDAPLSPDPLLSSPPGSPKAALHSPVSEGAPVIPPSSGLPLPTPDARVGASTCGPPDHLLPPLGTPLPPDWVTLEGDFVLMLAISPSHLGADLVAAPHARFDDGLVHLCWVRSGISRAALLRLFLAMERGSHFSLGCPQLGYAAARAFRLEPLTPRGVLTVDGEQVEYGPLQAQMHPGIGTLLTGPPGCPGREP
# [3] = molecular target: T1, Sphingosine kinase 2 (Homo sapiens); conditions: at 1 µM
# [4] = molecular target: Casein kinase II subunit alpha (Homo sapiens) (UniProt P68400); conditions: at 0.1 µM
# [5] = molecular target: Casein kinase II subunit alpha (Homo sapiens) (UniProt P68400); conditions: at 1 µM
# [6] = molecular target: T2, Inhibitor of nuclear factor kappa-B kinase subunit alpha (Homo sapiens) (UniProt O15111); conditions: at 0.1 µM
# T2 sequence (whole entry): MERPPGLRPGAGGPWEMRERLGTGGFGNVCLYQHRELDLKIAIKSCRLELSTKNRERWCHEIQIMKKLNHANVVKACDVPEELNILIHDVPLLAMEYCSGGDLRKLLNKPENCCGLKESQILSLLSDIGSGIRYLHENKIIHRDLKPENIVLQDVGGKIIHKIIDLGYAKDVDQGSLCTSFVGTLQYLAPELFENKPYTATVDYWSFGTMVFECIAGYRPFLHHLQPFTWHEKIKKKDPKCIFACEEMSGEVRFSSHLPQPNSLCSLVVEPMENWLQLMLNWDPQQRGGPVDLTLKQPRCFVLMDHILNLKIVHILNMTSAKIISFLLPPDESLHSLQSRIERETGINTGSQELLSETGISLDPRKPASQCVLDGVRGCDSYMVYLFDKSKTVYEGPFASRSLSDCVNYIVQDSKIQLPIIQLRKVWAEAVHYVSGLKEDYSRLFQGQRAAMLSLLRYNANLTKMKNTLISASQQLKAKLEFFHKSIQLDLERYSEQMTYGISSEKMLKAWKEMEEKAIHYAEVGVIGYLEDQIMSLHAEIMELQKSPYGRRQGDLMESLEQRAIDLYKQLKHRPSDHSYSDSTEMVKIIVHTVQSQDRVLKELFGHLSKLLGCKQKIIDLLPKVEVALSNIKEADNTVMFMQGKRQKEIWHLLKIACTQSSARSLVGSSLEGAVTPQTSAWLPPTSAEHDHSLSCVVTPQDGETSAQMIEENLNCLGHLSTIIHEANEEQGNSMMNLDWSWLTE
# [7] = molecular target: T2, Inhibitor of nuclear factor kappa-B kinase subunit alpha (Homo sapiens); conditions: at 1 µM
# [8] = molecular target: T3, Inhibitor of nuclear factor kappa-B kinase subunit beta (Homo sapiens) (UniProt O14920); conditions: at 0.1 µM
# T3 sequence (whole entry): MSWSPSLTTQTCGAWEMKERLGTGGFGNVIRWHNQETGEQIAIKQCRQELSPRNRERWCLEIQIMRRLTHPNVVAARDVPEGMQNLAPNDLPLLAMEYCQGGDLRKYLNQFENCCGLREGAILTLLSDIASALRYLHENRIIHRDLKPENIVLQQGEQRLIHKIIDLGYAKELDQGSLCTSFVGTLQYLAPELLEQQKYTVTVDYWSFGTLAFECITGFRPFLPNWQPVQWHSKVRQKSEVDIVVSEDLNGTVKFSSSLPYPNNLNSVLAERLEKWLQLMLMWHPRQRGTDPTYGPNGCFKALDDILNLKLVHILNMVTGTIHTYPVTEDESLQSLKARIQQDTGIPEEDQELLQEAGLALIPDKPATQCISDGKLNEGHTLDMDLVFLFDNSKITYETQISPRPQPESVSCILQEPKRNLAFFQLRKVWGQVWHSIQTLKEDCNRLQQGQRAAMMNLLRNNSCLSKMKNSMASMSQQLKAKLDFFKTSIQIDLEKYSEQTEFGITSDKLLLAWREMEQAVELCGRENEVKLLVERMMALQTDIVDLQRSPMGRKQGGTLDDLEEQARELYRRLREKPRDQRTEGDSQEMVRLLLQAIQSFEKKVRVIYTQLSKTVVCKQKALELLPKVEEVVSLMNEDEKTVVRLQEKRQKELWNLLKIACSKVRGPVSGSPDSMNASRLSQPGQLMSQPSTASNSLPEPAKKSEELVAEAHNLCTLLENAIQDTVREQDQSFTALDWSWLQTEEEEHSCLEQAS
# [9] = molecular target: T3, Inhibitor of nuclear factor kappa-B kinase subunit beta (Homo sapiens); conditions: at 1 µM
# [10] = molecular target: T4, Inhibitor of nuclear factor kappa-B kinase subunit epsilon (Homo sapiens) (UniProt Q14164); conditions: at 0.1 µM
# T4 sequence (whole entry): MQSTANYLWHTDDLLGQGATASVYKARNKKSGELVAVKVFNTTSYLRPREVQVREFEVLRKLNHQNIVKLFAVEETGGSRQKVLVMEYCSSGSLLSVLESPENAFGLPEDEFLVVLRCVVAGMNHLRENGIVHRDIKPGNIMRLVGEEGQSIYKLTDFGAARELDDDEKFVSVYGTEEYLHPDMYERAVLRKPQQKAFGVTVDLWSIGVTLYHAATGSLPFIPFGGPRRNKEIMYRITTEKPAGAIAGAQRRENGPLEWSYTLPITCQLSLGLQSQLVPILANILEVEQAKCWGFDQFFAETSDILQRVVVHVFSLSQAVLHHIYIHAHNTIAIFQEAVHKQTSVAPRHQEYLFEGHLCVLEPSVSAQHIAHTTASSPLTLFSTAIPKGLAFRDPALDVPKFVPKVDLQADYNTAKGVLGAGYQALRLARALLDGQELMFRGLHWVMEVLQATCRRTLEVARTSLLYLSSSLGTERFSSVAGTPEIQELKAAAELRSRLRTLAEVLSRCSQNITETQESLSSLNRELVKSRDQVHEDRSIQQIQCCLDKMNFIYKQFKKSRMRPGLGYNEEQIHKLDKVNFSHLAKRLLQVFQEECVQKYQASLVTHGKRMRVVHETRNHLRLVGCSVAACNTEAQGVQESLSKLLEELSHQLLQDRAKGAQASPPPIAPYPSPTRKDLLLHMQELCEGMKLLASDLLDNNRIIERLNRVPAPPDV
# [11] = molecular target: T4, Inhibitor of nuclear factor kappa-B kinase subunit epsilon (Homo sapiens); conditions: at 1 µM
# [12] = molecular target: T5, Serine/threonine-protein kinase Nek1 (Homo sapiens) (UniProt Q96PY6); conditions: at 0.1 µM
# T5 sequence (whole entry): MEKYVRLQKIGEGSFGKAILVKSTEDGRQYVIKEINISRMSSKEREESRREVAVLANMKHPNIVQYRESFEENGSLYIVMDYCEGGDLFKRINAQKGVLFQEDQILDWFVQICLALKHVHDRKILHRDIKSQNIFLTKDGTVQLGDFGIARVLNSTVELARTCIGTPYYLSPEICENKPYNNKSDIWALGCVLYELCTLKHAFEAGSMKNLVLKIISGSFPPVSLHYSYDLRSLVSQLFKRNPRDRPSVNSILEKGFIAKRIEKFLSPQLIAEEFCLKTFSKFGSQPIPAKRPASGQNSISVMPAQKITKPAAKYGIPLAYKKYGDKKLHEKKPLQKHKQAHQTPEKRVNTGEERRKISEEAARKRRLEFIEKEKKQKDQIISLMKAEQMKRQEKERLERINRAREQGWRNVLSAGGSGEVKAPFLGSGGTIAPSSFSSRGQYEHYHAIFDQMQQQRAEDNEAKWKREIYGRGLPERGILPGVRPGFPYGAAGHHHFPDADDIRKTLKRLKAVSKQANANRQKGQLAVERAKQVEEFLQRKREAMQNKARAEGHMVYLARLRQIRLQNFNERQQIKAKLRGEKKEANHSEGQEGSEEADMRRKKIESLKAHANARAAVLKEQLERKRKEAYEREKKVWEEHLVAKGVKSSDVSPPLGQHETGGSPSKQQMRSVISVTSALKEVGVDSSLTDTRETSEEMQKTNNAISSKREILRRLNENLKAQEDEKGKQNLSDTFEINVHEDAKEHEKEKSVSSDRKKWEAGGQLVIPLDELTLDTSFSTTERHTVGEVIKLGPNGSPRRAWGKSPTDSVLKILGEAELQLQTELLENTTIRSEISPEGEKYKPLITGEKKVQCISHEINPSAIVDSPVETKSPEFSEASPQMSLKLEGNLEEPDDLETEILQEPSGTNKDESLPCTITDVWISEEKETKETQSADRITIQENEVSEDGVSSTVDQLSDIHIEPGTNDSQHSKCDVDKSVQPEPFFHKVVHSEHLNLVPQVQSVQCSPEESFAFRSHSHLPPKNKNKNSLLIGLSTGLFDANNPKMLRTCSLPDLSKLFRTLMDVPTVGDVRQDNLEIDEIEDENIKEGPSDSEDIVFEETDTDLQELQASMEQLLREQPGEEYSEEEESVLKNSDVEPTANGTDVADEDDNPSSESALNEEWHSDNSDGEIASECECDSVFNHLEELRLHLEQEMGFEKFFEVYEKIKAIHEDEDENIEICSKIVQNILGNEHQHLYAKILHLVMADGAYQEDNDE
# [13] = molecular target: T5, Serine/threonine-protein kinase Nek1 (Homo sapiens); conditions: at 1 µM
# [14] = molecular target: T6, Serine/threonine-protein kinase Nek2 (Homo sapiens) (UniProt P51955); conditions: at 0.1 µM
# T6 sequence (whole entry): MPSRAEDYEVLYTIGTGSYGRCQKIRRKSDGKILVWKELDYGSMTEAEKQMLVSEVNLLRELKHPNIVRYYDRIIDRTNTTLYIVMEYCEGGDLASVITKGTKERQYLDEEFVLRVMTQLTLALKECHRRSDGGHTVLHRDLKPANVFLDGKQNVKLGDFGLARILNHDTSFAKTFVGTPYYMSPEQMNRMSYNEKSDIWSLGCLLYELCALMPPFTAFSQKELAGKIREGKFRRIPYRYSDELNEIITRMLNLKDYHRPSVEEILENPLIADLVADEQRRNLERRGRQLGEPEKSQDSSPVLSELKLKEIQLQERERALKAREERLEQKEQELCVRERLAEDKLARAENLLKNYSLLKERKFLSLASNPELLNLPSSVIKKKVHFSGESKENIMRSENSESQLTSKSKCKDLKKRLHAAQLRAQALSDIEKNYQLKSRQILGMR
# [15] = molecular target: T6, Serine/threonine-protein kinase Nek2 (Homo sapiens); conditions: at 1 µM
# [16] = molecular target: Serine/threonine-protein kinase Nek6 (Homo sapiens) (UniProt Q9HC98); conditions: at 0.1 µM
# [17] = molecular target: Serine/threonine-protein kinase Nek6 (Homo sapiens) (UniProt Q9HC98); conditions: at 1 µM
# [18] = molecular target: Serine/threonine-protein kinase Nek7 (Homo sapiens) (UniProt Q8TDX7); conditions: at 0.1 µM
# [19] = molecular target: Serine/threonine-protein kinase Nek7 (Homo sapiens) (UniProt Q8TDX7); conditions: at 1 µM
# [20] = molecular target: T7, Serine/threonine-protein kinase Nek9 (Homo sapiens) (UniProt Q8TD19); conditions: at 0.1 µM;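 note: reported value is the mean percent inhibition of NEK9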
# T7 sequence (whole entry): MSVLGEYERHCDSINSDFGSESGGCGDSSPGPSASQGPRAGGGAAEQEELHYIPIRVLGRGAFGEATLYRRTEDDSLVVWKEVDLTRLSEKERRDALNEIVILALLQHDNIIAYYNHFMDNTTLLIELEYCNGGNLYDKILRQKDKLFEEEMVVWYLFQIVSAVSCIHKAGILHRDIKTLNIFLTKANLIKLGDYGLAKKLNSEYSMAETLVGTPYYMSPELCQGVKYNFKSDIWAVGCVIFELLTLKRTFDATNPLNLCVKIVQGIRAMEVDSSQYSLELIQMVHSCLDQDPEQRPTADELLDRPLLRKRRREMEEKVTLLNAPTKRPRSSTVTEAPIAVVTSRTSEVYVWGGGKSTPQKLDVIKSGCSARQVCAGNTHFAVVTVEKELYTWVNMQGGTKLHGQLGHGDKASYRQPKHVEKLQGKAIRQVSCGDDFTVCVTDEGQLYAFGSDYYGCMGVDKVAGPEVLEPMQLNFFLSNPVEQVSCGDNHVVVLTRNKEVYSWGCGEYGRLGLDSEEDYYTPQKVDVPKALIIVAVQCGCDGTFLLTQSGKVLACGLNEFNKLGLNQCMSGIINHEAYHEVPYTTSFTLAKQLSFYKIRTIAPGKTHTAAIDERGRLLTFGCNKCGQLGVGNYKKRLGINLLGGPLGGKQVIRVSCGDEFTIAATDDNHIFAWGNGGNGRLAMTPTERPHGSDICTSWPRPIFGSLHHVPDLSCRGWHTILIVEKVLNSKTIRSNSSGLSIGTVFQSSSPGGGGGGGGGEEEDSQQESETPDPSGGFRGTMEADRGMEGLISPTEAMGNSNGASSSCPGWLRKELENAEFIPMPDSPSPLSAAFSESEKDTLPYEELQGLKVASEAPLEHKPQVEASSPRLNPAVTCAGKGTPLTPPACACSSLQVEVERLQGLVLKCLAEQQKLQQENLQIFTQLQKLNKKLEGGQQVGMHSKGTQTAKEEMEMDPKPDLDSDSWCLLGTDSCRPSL
# Sequence of Serine/threonine-protein kinase Nek6 (Homo sapiens) (Q9HC98 whole entry): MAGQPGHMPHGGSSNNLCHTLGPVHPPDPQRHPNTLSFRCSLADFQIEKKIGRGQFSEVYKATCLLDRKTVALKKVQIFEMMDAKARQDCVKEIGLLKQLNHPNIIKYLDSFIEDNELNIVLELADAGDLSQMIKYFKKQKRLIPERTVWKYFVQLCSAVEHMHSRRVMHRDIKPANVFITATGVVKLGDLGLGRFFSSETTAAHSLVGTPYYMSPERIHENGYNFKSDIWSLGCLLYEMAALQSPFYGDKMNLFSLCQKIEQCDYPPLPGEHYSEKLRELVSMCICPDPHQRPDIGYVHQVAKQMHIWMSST
# Sequence of Serine/threonine-protein kinase Nek7 (Homo sapiens) (Q8TDX7 whole entry, looked up): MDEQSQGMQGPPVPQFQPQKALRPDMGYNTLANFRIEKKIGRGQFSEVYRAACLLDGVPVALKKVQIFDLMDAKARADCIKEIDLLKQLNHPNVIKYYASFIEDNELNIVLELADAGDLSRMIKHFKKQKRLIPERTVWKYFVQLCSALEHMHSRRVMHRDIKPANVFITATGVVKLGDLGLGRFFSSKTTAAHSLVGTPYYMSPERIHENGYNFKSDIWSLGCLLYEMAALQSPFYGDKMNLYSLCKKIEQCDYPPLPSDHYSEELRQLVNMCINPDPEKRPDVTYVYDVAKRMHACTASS
# Sequence of Casein kinase II subunit alpha (Homo sapiens) (P68400 whole entry, looked up): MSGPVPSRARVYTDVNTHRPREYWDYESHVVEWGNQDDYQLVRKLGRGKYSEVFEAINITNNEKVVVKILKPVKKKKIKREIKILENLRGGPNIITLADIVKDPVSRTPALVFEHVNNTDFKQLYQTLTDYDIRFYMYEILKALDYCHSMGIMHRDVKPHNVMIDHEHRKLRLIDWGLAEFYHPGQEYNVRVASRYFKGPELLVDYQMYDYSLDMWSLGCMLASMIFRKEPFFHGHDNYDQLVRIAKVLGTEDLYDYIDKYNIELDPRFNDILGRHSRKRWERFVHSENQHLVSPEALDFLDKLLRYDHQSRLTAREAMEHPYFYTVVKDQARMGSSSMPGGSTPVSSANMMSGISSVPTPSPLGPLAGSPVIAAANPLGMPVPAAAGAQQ
# Sequence of Sphingosine kinase 1 (Homo sapiens) (Q9NYA1 whole entry): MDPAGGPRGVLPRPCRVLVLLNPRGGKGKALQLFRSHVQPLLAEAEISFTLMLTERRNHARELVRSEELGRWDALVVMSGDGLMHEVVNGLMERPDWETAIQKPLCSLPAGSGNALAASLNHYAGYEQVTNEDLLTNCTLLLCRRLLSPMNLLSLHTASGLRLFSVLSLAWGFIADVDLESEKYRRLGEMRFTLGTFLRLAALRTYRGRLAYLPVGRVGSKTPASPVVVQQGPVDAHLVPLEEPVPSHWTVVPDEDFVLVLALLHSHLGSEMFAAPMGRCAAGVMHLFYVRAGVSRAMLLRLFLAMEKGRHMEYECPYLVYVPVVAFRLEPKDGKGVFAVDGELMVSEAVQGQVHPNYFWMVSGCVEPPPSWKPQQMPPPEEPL
smiles,measurement,setting,value
CNC(=O)c1ncccc1Nc1nc(Nc2cc3c(cc2OC)CCCN3C(=O)CN(C)C)nc2[nH]ccc12,inhibition,[1],-0.03%
same,inhibition,[2],-0.11%
same,inhibition,[3],-1.01%
same,inhibition,[4],6.76%
same,inhibition,[5],22.8%
same,inhibition,[6],12.9%
same,inhibition,[7],7.49%
same,inhibition,[8],2.85%
same,inhibition,[9],-0.65%
same,inhibition,[10],5.04%
same,inhibition,[11],10.1%
same,inhibition,[12],0.87%
same,inhibition,[13],2.58%
same,inhibition,[14],4.37%
same,inhibition,[15],3.89%
same,inhibition,[16],2.87%
same,inhibition,[17],-0.46%
same,inhibition,[18],3.53%
same,inhibition,[19],7.42%
same,inhibition,[20],5.86%
